# Assay results as given in PMC7862700, “An all-to-all approach to the identification of sequence-specific readers for epigenetic DNA modifications on cytosine”.
# Key:
# Experiment in all cases: DAPPL (digital affinity profiling via proximity ligation, sequencing); 10 mM Tris-HCl pH 7.5, 50 mM NaCl, 1 mM DTT, 4% glycerol, room temperature, 30 min; GST-TFs on glutathione beads, 16-mer random dsDNA library, 0.1% formaldehyde crosslink after washing; high values mean tight binding
# Settings in all cases: protein: recombinant; tags: N-terminal GST; dsDNA, one strand shown
# ERF = target: T1, ERF (Homo sapiens, UniProt P50548 1-548)
# T1 sequence: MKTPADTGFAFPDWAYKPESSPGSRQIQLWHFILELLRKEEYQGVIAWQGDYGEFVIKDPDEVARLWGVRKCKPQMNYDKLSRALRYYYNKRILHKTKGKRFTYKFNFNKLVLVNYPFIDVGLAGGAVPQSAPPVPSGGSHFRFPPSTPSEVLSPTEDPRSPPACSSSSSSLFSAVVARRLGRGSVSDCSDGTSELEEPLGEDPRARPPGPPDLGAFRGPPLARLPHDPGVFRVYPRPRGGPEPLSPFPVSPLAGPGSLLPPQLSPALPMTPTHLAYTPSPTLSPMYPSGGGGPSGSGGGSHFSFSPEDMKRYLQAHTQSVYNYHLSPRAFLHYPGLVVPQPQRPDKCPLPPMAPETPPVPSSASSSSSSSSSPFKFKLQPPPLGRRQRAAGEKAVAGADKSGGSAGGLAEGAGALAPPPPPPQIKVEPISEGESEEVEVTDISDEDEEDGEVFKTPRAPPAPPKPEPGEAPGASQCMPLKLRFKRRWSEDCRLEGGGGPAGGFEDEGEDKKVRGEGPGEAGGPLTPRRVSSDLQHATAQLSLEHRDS
# Procedure, shortened: (§1)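 Pools of DNA-barcoded human transcription factors, expressed in yeast as GST fusions on glutathione beads and combined with a tag-only sample, were incubated with 200 nmole of a 16-mer random double-stranded DNA library. Incubation took 30 min at room temperature in Tris/NaCl/DTT/glycerol buffer and was followed by washing, 0.1% formaldehyde crosslinking, proximity ligation (BsaI/T4 ligase, 1 h, 37 °C), PCR amplification and sequencing on an Illumina NextSeq500. Binding signal is the ratio of a hexamer's read frequency for a factor to its frequency for the tag-only sample.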
# ETV3L = target: T2, ETV3L (Homo sapiens, UniProt Q6ZN32 1-361)
# T2 sequence: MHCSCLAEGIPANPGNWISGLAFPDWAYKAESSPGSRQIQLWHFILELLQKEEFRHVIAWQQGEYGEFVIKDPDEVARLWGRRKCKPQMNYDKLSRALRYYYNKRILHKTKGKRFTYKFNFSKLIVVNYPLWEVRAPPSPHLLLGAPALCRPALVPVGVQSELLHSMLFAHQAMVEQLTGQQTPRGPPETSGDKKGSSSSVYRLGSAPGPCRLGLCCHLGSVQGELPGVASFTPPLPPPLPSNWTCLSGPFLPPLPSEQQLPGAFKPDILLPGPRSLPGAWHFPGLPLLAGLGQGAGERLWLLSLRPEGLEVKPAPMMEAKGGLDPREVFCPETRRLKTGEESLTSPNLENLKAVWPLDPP
# Procedure, shortened: as §1
# ETS2 = target: T3, ETS2 (Homo sapiens, UniProt P15036 1-469)
# T3 sequence: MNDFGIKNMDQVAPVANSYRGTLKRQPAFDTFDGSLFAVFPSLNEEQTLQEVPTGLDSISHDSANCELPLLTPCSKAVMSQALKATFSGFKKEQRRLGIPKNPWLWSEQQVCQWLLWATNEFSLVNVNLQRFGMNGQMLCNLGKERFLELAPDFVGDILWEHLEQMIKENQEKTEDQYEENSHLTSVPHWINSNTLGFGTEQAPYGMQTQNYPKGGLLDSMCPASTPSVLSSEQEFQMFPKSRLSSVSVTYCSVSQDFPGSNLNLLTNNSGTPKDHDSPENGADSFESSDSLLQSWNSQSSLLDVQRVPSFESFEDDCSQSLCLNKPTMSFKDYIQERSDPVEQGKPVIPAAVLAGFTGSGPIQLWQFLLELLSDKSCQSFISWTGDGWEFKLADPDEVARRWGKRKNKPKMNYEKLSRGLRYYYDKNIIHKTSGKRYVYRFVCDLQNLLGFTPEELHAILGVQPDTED
# Procedure, shortened: as §1
# SPDEF = target: T4, SPDEF (Homo sapiens, UniProt O95238 1-335)
# T4 sequence: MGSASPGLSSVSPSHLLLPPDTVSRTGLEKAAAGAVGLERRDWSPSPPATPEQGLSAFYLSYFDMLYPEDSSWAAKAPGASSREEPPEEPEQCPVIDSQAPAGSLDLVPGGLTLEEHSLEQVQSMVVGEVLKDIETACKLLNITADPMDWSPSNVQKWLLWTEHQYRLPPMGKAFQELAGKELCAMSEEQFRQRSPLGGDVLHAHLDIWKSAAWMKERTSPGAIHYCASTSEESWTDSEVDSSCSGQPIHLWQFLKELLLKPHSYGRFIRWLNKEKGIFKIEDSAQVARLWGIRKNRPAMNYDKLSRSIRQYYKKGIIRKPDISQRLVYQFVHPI
# Procedure, shortened: as §1
# ETV7 = target: T5, ETV7 (Homo sapiens, UniProt Q9Y603 1-341)
# T5 sequence: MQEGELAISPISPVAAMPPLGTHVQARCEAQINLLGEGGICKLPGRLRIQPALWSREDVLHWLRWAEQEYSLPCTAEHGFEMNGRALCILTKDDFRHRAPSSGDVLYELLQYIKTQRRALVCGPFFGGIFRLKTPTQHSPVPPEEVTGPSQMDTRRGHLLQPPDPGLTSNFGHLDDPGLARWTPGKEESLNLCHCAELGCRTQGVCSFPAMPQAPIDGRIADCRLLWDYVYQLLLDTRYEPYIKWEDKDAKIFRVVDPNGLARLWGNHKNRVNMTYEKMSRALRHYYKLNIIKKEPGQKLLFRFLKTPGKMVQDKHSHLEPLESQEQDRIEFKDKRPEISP
# Procedure, shortened: as §1
# ELF5 = target: T6, ELF5 (Homo sapiens, UniProt Q9UKW6-2 1-255)
# T6 sequence: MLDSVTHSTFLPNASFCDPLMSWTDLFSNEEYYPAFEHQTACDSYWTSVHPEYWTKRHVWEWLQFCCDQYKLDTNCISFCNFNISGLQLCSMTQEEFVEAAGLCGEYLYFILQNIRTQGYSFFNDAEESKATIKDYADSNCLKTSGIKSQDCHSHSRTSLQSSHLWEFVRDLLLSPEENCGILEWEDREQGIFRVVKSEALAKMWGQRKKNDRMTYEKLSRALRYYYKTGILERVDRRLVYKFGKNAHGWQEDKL
# Procedure, shortened: as §1
# ETV3 = target: T7, ETV3 (Homo sapiens, UniProt P41162-2 1-143)
# T7 sequence: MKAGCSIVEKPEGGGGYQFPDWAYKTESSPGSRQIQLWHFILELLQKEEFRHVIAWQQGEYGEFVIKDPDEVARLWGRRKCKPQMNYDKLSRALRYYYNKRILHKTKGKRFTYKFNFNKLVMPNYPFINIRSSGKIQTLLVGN
# Procedure, shortened: as §1
# ETV6 = ETV6 (Homo sapiens, UniProt P41212 1-452)
# Procedure, shortened: as §1
# ETV6, sequence (P41212 whole entry): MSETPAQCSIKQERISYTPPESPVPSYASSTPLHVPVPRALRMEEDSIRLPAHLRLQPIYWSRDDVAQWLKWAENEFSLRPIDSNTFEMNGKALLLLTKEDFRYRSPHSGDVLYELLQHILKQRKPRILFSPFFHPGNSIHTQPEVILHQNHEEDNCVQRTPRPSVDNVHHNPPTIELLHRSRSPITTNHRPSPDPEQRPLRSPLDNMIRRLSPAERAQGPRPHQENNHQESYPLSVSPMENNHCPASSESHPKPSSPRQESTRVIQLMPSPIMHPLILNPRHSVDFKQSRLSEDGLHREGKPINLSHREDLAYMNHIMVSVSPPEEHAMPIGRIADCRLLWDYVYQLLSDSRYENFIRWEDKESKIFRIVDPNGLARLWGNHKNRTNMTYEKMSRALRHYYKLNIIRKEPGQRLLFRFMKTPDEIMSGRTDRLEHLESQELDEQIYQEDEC
sequence,measurement,setting,value
CCCGCT,binding signal,ERF,"1.37 fold enrichment (6-mer frequency, TF over GST control)"
same,binding signal,ETV3L,"1.47 fold enrichment (6-mer frequency, TF over GST control)"
same,binding signal,ETS2,"1.22 fold enrichment (6-mer frequency, TF over GST control)"
same,binding signal,SPDEF,"1.32 fold enrichment (6-mer frequency, TF over GST control)"
same,binding signal,ETV7,"1.36 fold enrichment (6-mer frequency, TF over GST control)"
same,binding signal,ELF5,"1.39 fold enrichment (6-mer frequency, TF over GST control)"
same,binding signal,ETV3,"1.36 fold enrichment (6-mer frequency, TF over GST control)"
same,binding signal,ETV6,"1.38 fold enrichment (6-mer frequency, TF over GST control)"
ATAGAT,binding signal,ERF,"1.2 fold enrichment (6-mer frequency, TF over GST control)"
same,binding signal,ETV3L,"1.25 fold enrichment (6-mer frequency, TF over GST control)"
same,binding signal,ETS2,"1.12 fold enrichment (6-mer frequency, TF over GST control)"
same,binding signal,SPDEF,"1.27 fold enrichment (6-mer frequency, TF over GST control)"
same,binding signal,ETV7,"1.17 fold enrichment (6-mer frequency, TF over GST control)"
same,binding signal,ELF5,"1.18 fold enrichment (6-mer frequency, TF over GST control)"
same,binding signal,ETV3,"1.01 fold enrichment (6-mer frequency, TF over GST control)"
same,binding signal,ETV6,"1.15 fold enrichment (6-mer frequency, TF over GST control)"
TACGAC,binding signal,ERF,"1.18 fold enrichment (6-mer frequency, TF over GST control)"
same,binding signal,ETV3L,"1.22 fold enrichment (6-mer frequency, TF over GST control)"
same,binding signal,ETS2,"1.27 fold enrichment (6-mer frequency, TF over GST control)"
same,binding signal,SPDEF,"1.48 fold enrichment (6-mer frequency, TF over GST control)"
same,binding signal,ETV7,"1.18 fold enrichment (6-mer frequency, TF over GST control)"
same,binding signal,ELF5,"1.29 fold enrichment (6-mer frequency, TF over GST control)"
same,binding signal,ETV3,"1.33 fold enrichment (6-mer frequency, TF over GST control)"
same,binding signal,ETV6,"1.29 fold enrichment (6-mer frequency, TF over GST control)"
AGCTAT,binding signal,ERF,"1.17 fold enrichment (6-mer frequency, TF over GST control)"
same,binding signal,ETV3L,"1.17 fold enrichment (6-mer frequency, TF over GST control)"
same,binding signal,ETS2,"1.11 fold enrichment (6-mer frequency, TF over GST control)"
same,binding signal,SPDEF,"1.14 fold enrichment (6-mer frequency, TF over GST control)"
same,binding signal,ETV7,"1.13 fold enrichment (6-mer frequency, TF over GST control)"
same,binding signal,ELF5,"1.12 fold enrichment (6-mer frequency, TF over GST control)"
same,binding signal,ETV3,"1.13 fold enrichment (6-mer frequency, TF over GST control)"
same,binding signal,ETV6,"1.08 fold enrichment (6-mer frequency, TF over GST control)"
TCCTGT,binding signal,ERF,"1.6 fold enrichment (6-mer frequency, TF over GST control)"
same,binding signal,ETV3L,"1.88 fold enrichment (6-mer frequency, TF over GST control)"
same,binding signal,ETS2,"1.84 fold enrichment (6-mer frequency, TF over GST control)"
same,binding signal,SPDEF,"2.32 fold enrichment (6-mer frequency, TF over GST control)"
same,binding signal,ETV7,"1.89 fold enrichment (6-mer frequency, TF over GST control)"
same,binding signal,ELF5,"2.35 fold enrichment (6-mer frequency, TF over GST control)"
same,binding signal,ETV3,"1.89 fold enrichment (6-mer frequency, TF over GST control)"
same,binding signal,ETV6,"1.84 fold enrichment (6-mer frequency, TF over GST control)"
TGGATG,binding signal,ERF,"1.46 fold enrichment (6-mer frequency, TF over GST control)"
same,binding signal,ETV3L,"1.53 fold enrichment (6-mer frequency, TF over GST control)"
same,binding signal,ETS2,"1.4 fold enrichment (6-mer frequency, TF over GST control)"
same,binding signal,SPDEF,"1.53 fold enrichment (6-mer frequency, TF over GST control)"
same,binding signal,ETV7,"1.68 fold enrichment (6-mer frequency, TF over GST control)"
same,binding signal,ELF5,"1.45 fold enrichment (6-mer frequency, TF over GST control)"
same,binding signal,ETV3,"1.57 fold enrichment (6-mer frequency, TF over GST control)"
same,binding signal,ETV6,"1.44 fold enrichment (6-mer frequency, TF over GST control)"
CGCTTT,binding signal,ERF,"1.24 fold enrichment (6-mer frequency, TF over GST control)"
same,binding signal,ETV3L,"1.26 fold enrichment (6-mer frequency, TF over GST control)"
same,binding signal,ETS2,"1.36 fold enrichment (6-mer frequency, TF over GST control)"
same,binding signal,SPDEF,"1.2 fold enrichment (6-mer frequency, TF over GST control)"
same,binding signal,ETV7,"1.4 fold enrichment (6-mer frequency, TF over GST control)"
same,binding signal,ELF5,"1.25 fold enrichment (6-mer frequency, TF over GST control)"
same,binding signal,ETV3,"1.3 fold enrichment (6-mer frequency, TF over GST control)"
same,binding signal,ETV6,"1.31 fold enrichment (6-mer frequency, TF over GST control)"
CATTTA,binding signal,ERF,"1.23 fold enrichment (6-mer frequency, TF over GST control)"
same,binding signal,ETV3L,"1.24 fold enrichment (6-mer frequency, TF over GST control)"
same,binding signal,ETS2,"1.31 fold enrichment (6-mer frequency, TF over GST control)"
same,binding signal,SPDEF,"1.22 fold enrichment (6-mer frequency, TF over GST control)"
same,binding signal,ETV7,"1.27 fold enrichment (6-mer frequency, TF over GST control)"
same,binding signal,ELF5,"1.11 fold enrichment (6-mer frequency, TF over GST control)"
same,binding signal,ETV3,"1.23 fold enrichment (6-mer frequency, TF over GST control)"
same,binding signal,ETV6,"1.13 fold enrichment (6-mer frequency, TF over GST control)"
CGATGG,binding signal,ERF,"1.18 fold enrichment (6-mer frequency, TF over GST control)"
same,binding signal,ETV3L,"1.34 fold enrichment (6-mer frequency, TF over GST control)"
same,binding signal,ETS2,"1.33 fold enrichment (6-mer frequency, TF over GST control)"
same,binding signal,SPDEF,"1.29 fold enrichment (6-mer frequency, TF over GST control)"
same,binding signal,ETV7,"1.39 fold enrichment (6-mer frequency, TF over GST control)"
same,binding signal,ELF5,"1.18 fold enrichment (6-mer frequency, TF over GST control)"
same,binding signal,ETV3,"1.24 fold enrichment (6-mer frequency, TF over GST control)"
same,binding signal,ETV6,"1.33 fold enrichment (6-mer frequency, TF over GST control)"
